This is an account of results in PubChem BioAssay (NCATS).

For test [1], the target named is Phospholipid hydroperoxide glutathione peroxidase GPX4 (Homo sapiens) (UniProt P36969). Kind of test: Primary qHTS Assay for Inhibitors of Recombinant Selenoprotein Glutathione Peroxidase 4 (GPX4) (AID 1845192). Also: nearly all actives have a fitted effect of over 65% in size. To be noted: recombinant GPX4, GR-coupled NADPH fluorescence, 15 min; series mostly up to 50 µM. In a few lines:
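NADPH consumption followed by fluorescence at 340/450 nm, t=0 and after 15 min at room temperature. Reaction started with cumene hydroperoxide (0.5 mM final) after 30 min compound–GPX4 preincubation; final 200 nM GPX4, 100 nM GR, 1 mM GSH, 0.5 mM NADPH.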
A general note: qHTS replaces the single test concentration by a dilution series.

For test [2], the target named is Glutathione peroxidase 1 (Homo sapiens) (UniProt P07203). Kind of test: Primary qHTS Assay for Inhibitors of Recombinant Selenoprotein Glutathione Peroxidase 1 (GPX1) (AID 1845191). Also: nearly all actives have a fitted effect of over 65% in size. The note with it: recombinant GPX1, GR-coupled NADPH fluorescence, 15 min; series mostly up to 48.8 µM. In a few lines: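 NADPH consumption tracked by fluorescence at 340/450 nm between t=0 and t=15 min, room temperature. Final mix: 10 nM GPX1, 100 nM glutathione reductase, 1 mM GSH, 0.5 mM NADPH, 0.5 mM cumene hydroperoxide, 0.01% BSA; 30 min compound–enzyme preincubation.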

A short description of test [3]: Quantitative High-Throughput drug screen in 47 multiple myeloma cell lines against the NCATS MIPE library collection: Delta47_JCRB cell viability assay (AID 1918925; also: nearly all actives have a fitted effect of over 45% in size; also: potency is read from the fitted curve at half-maximal effect). To be noted: Delta47 myeloma viability, CellTiter-Glo ATP, 48 h; series mostly up to 45.8 µM. In outline: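 Primary qHTS used for cherry-picking: cells at 500/well, library compounds for 48 h (37C, 5% CO2), luminescent ATP assay.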
(ATP-based viability assays read luminescence as a measure of living cells.)

Test [4] is described as follows: Quantitative High-Throughput drug screen in 47 multiple myeloma cell lines against the NCATS MIPE library collection: FR4_PLB cell viability assay (AID 1918924; also: nearly all actives have a fitted effect of over 35% in size; also: potency is read from the fitted curve at half-maximal effect). The note with it: FR4_PLB myeloma cells viability, CellTiter-Glo ATP, 48 h; series mostly up to 45.8 µM. In outline: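 Myeloma cells (500 per well) were exposed to MIPE 4.0 compounds by pin transfer and incubated 48 hours at 37C, 5% CO2. Viability was read as ATP by CellTiter-Glo luminescence, normalised to DMSO (100%) and media-only (0%) wells.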

Results filed as inconclusive are left out. The source made the active and inactive calls. Calls follow the shape of the dose curve; as a rule, active = well fitted curve in the direction sought with a large enough effect; inconclusive = small, poorly fitted or top-dose-only effect, or another doubt; inactive = no such curve, though single readings can be large; an effect the other way counts as inactive or inconclusive.

Phospholipid hydroperoxide glutathione peroxidase GPX4 (Homo sapiens), sequence (P36969 whole entry, looked up): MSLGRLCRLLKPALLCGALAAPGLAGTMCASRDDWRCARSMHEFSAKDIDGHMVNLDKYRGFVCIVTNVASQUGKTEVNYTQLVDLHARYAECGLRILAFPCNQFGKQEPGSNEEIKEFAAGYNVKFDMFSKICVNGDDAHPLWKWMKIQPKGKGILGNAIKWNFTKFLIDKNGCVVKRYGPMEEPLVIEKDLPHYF
Glutathione peroxidase 1 (Homo sapiens), sequence (P07203 whole entry, looked up): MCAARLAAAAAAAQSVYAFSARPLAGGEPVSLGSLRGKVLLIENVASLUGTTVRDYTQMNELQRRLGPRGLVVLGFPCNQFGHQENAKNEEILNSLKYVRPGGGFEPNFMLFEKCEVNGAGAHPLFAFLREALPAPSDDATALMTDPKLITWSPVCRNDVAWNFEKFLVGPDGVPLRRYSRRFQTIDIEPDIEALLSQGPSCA

Consider `C[C@@H](O)[C@H]1C(=O)N2C(C(=O)O)=C(S[C@@H]3CN[C@H](C(=O)N(C)C)C3)[C@H](C)[C@H]12`, for which the Potency entry in test [1] is “inactive”. `O=C(O)c1c(Cl)c(Cl)c(Cl)c(Cl)c1-c1c2cc(I)c(=O)c(I)c-2oc2c(I)c(O)c(I)cc12`: the Potency result in test [2] was “inactive”. The Potency in test [3] was 14.8 µM (active). For the compound `CCC(=O)O[C@]1(C(=O)CO)CC[C@H]2[C@@H]3CCC4=CC(=O)CC[C@]4(C)[C@@H]3CC[C@@]21C`, the Potency result in test [4] is “inactive”.

In the case of `C[C@]12CC[C@@H]3c4ccc(O)cc4CC[C@H]3[C@H]1C[C@@H](O)[C@H]2O`, the Potency result in test [4] was “inactive”. As to `NS(=O)(=O)c1ccc(NC2=CC(=O)c3ccccc3C2=O)cc1`, the Potency result in test [1] was “inactive”. Moreover, the Potency was 2.96 µM (active) in test [4] and 18.7 µM (active) in test [3]. As to `COc1ccc(-c2oc3c(CC=C(C)C)c(OC4O[C@H](CO)[C@@H](O)[C@H](O)[C@@H]4O)cc(O)c3c(=O)c2OC2O[C@@H](C)[C@H](O)[C@@H](O)[C@@H]2O)cc1` (stereo partly specified), in test [3], the Potency was 18.7 µM (active). Take `O=C(OCC#CCSc1nnc(-c2cccc3ccccc23)o1)c1cc2ccccc2s1`: the Potency result in test [4] and in test [3] was “inactive” each time. Take `C[C@H]1[C@H](NC(=O)C(=NOC(C)(C)C(=O)O)c2csc(N)n2)C(=O)N1S(=O)(=O)O`: the Potency entry in test [4] and in test [3] was “inactive” in each case. Turning to `CC(=O)O[C@]1(C(C)=O)CC[C@@H]2[C@@H]3C[C@H](C)C4=CC(=O)CC[C@]4(C)[C@H]3CC[C@@]21C`, the Potency in test [3] was 18.7 µM (active). Take `O=c1c(-c2ccc(O)cc2)coc2cc(OC3O[C@H](CO)[C@H](O)[C@H](O)[C@H]3O)cc(O)c12` (stereo partly specified): the Potency in test [3] was 3.72 µM (active).

On to `NC[C@@H]1O[C@@H](O[C@H]2[C@@H](O)[C@H](O[C@@H]3[C@@H](O)[C@@H](N)C[C@H](N)[C@H]3O[C@H]3O[C@H](CN)[C@@H](O)[C@@H](O)[C@H]3N)O[C@H]2CO)[C@H](N)[C@@H](O)[C@@H]1O`, for which the Potency result in test [4] and in test [3] was “inactive” throughout. `CO[C@H]1C=CC=C(C)C(=O)NC2=CC(=O)C(NCCN(C)C)=C(C[C@@H](C)C[C@H](OC)[C@@H](O)[C@@H](C)C=C(C)[C@@H]1OC(N)=O)C2=O`: the Potency is 0.166 µM (active) in test [4] and 0.0469 µM (active) in test [3]. In the case of `C[C@@H]1CCN(C(=O)CC#N)C[C@H]1N(C)c1ncnc2[nH]ccc12`, the Potency result in test [4] and in test [3] was “inactive” each time. Turning to `Cc1c(O)cccc1C(=O)N[C@@H](CSc1ccccc1)[C@H](O)CN1C[C@H]2CCCC[C@@H]2C[C@@H]1C(=O)NC(C)(C)C`, the Potency in test [4] was 26.4 µM (active); in test [3], 20.9 µM (active). Regarding `CC=C(C)C(=O)O[C@H]1C(C)=C[C@]23C(=O)[C@@H](C=C(CO)[C@@H](O)[C@]12O)[C@H]1[C@@H](C[C@H]3C)C1(C)C`, the Potency in test [3] is 5.26 µM (active).

Take `N#CC(=C(N)Sc1ccccc1N)C(C#N)=C(N)Sc1ccccc1N`: the Potency was 7.43 µM (active) in test [4] and 16.6 µM (active) in test [3].

Take `Clc1ccc(CCC(Cn2ccnc2)Sc2c(Cl)cccc2Cl)cc1` (stereo unspecified): the Potency in test [3] was 23.5 µM (active). Still for that read-out and setting: the value for `Cc1c[nH]c(C=C2C(=O)Nc3ccccc32)c1CCC(=O)O` was “inactive”. Turning to `CC[C@H]1OC(=O)[C@H](C)[C@@H](O[C@H]2C[C@@](C)(OC)[C@@H](O)[C@H](C)O2)[C@H](C)[C@@H](O[C@@H]2O[C@H](C)C[C@H](N(C)C)[C@@H]2O)[C@](C)(O)C[C@@H](C)CN(C)[C@H](C)[C@@H](O)[C@]1(C)O`, in test [4], the Potency entry is “inactive”. With `CC=CC[C@@H](C)C(=O)[C@H]1C(=O)N[C@@H](C(C)C)C(=O)N(C)CC(=O)N(C)[C@@H](CC(C)C)C(=O)N[C@@H](C(C)C)C(=O)N(C)[C@@H](CC(C)C)C(=O)N[C@@H](C)C(=O)N[C@H](C)C(=O)N(C)[C@@H](CC(C)C)C(=O)N(C)[C@@H](CC(C)C)C(=O)N(C)[C@@H](C(C)C)C(=O)N1C`, the Potency in test [4] and in test [3] was 23.5 µM (active) in each case. With `OC[C@H]1O[C@@H](n2cnc3c2NC=NC[C@@H]3O)C[C@H]1O`, the Potency entry in test [4] and in test [3] was “inactive” each time.

As for `CCC(CC)[C@H](NC(C)=O)[C@@H]1[C@H](O)[C@@H](C(=O)O)C[C@@H]1N=C(N)N`, the Potency result in test [3] was “inactive”. `Nc1ncnc2c1ncn2[C@@H]1O[C@H](CO)C[C@@H]1O`: in test [3], the Potency result was “inactive”.

With `CC=CC(=O)N(CC)c1ccccc1C`, the Potency result in test [4] and in test [3] was “inactive” each time. Regarding `CCOC1OC(=O)C[C@H]1NC(=O)[C@@H]1CCCN1C(=O)[C@@H](NC(=O)c1ccc(N)c(Cl)c1)C(C)(C)C` (stereo partly specified), the Potency entry in test [4] was “inactive”.

With `CON=C(C(=O)N[C@@H]1C(=O)N2C(C(=O)OCOC(=O)C(C)(C)C)=C(C=Cc3scnc3C)CS[C@H]12)c1csc(N)n1`, the Potency entry in test [4] and in test [3] was “inactive” throughout. In the case of `CCOC(=O)O[C@]1(C(=O)OCCl)CC[C@@H]2[C@H]3CCC4=CC(=O)C=C[C@]4(C)[C@@H]3[C@@H](O)C[C@@]21C`, the Potency entry in test [4] and in test [3] was “inactive” in each case. Consider `COC(=O)N[C@H](C(=O)N1CCC[C@@H]1c1ncc(-c2ccc(-c3ccc(-c4cnc([C@@H]5CCCN5C(=O)[C@@H](NC(=O)OC)C(C)C)[nH]4)cc3)cc2)[nH]1)C(C)C`, for which the Potency in test [4] is 23.5 µM (active); in test [3], 20.9 µM (active).

On to `CC(C)OC(=O)CCCC=CC[C@@H]1[C@H](C=C[C@@H](O)COc2cccc(C(F)(F)F)c2)[C@H](O)C[C@@H]1O`, for which the Potency is 29.6 µM (active) in test [4] and 14.8 µM (active) in test [3]. `CC1(C)O[C@H]2C[C@@H]3[C@H]4CCC5=CC(=O)C=C[C@]5(C)[C@@]4(F)[C@@H](O)C[C@]3(C)[C@]2(C(=O)CO)O1`: the Potency result in test [4] is “inactive”. Regarding `CCN(CC)CCOc1ccc(C(=C(Cl)c2ccccc2)c2ccccc2)cc1`, the Potency entry in test [4] is “inactive”. Further, in test [3], the Potency was 29.6 µM (active). `COC[C@@H](c1ccc(C(F)(F)F)cc1)N1CCN(C2(C)CCN(C(=O)c3c(C)ncnc3C)CC2)C[C@H]1C`: in test [4], the Potency entry was “inactive”. In addition, in test [3], the Potency is 23.5 µM (active). With `Cc1[nH]c(C=C2C(=O)Nc3ccc(S(=O)(=O)Cc4c(Cl)cccc4Cl)cc32)c(C)c1C(=O)N1CCC[C@H]1CN1CCCC1`, the Potency in test [4] is 23.5 µM (active); in test [3], 5.9 µM (active). Turning to `O=C(CCc1ccc(O)cc1)c1c(O)cc(O)cc1O[C@@H]1O[C@H](CO)[C@H](O)[C@H](O)[C@H]1O`, the Potency result in test [4] and in test [3] was “inactive” each time.

For `Cc1nnc(C(C)C)n1C1C[C@H]2CC[C@@H](C1)N2CC[C@H](NC(=O)C1CCC(F)(F)CC1)c1ccccc1` (stereo partly specified), in test [4], the Potency result is “inactive”. Besides, the Potency in test [3] is 16.6 µM (active).

As for `CC1(C)CCC[C@@]2(C)[C@@H]1CC[C@@]1(C)OC(=O)C[C@H]21`, in test [4], the Potency was 14.8 µM (active). The Potency result in test [3] is “inactive”. Take `CC(=Cc1ccccc1)C=C1SC(=S)N(CC(=O)O)C1=O`: the Potency result in test [4] and in test [3] was “inactive” each time.
